In the library only some 4.2% were active in any assay of this set; here they are far more common.
S1P4 ag – human S1P4 receptor agonism | O95977 | S1P4-expressing cell line, agonist reporter assay | activation, % at 4.98 µM | 220,000 compounds, 0.35% hits | AID 1509; in the data active = activation above about 11%;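 note: 0% = DMSO vehicle and 100% = reference agonist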
CHOP inhibitor – inhibitors of CHOP induction in ER stress response; CHO-K1 CHOP-promoter luciferase, tunicamycin-induced, 15-18 h; inhibition, % at 10 µM; 220,000 compounds, 3.8% hits; AID 2732;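 active = compounds that reduced the stress-induced luciferase reporter signal by more than about 70% of percent inhibition, limit read from the data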;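 note: 0% = tunicamycin plus vehicle and 100% = wells without tunicamycin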
S1P4 antag – blocks the human S1P4 receptor; O95977; S1P4-expressing cells, antagonist mode, reporter read-out; inhibition, % at 4.98 µM; 220,000 compounds, 0.26% hits; AID 1510; in the data active = inhibition above about 29%;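 note: 0% = wells stimulated with agonist and 100% = vehicle wells without agonist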
Hsp70 activator – switches on Hsp70 transcription | AID 1203 | activation, % at 10 µM | 200,000 compounds, 0.04% hits | HeLa Hsp70 promoter luciferase reporter, luminescence; scaled: vehicle 0, proteasome-inhibitor control 100%;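 active = activation above the mean across all tested compounds plus 3 SD, cutoff set per campaign, cut at about 5.5% in these data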;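 note: 100% = MG132 at 30 µM as the positive control and 0% = DMSO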
S1P4 agonist cf – human S1P4 agonism, confirmation | shares compounds with S1P4 ag | 740 compounds, 7% hits | S1P4 agonist cell-based reporter assay | activation, % at 4.98 µM; in the data active = activation above about 12%;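 note: 0% = vehicle and 100% = full reference agonist response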
S1P1 agonist – activates human S1P1, counter-screen for S1P4 agonists. shares compounds with S1P4 ag. S1P1 agonist cell-based assay, activation. activation, % at 4.98 µM. 740 compounds, 4% hits. AID 1563; in the data active = activation above about 21%;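 note: 0% = vehicle wells and 100% = reference agonist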
Target sequence (P21453 whole entry, looked up): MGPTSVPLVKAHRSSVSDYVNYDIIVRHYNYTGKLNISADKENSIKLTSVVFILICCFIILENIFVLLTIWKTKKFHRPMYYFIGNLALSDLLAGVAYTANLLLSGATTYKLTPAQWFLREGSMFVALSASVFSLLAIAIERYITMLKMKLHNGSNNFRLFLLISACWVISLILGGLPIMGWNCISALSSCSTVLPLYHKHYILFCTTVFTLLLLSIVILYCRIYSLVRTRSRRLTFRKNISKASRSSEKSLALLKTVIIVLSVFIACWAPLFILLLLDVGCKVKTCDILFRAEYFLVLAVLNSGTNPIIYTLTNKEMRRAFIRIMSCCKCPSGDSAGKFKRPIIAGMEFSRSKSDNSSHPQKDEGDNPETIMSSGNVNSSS
Starred values were filed as active, the others as inactive; . = no result given.

SMILES	S1P4 ag	CHOP inhibitor	S1P4 antag	Hsp70 activator	S1P4 agonist cf	S1P1 agonist
O=C(Cn1cnc2cc([N+](=O)[O-])ccc2c1=O)Nc1ccc2c(c1)OCO2	24*	4	10	0	-2	-5
O=C(N/N=C/c1ccc(OC2CSC2)cc1)c1ccc(CN2CCOCC2)cc1	0	14	1	0	.	.
COc1ccc(-c2cc(C(F)(F)F)nc(N3CCOCC3)n2)cc1OC	1	62	-18	0	.	.
COC(=O)c1cc(C(=O)OC)cc(N2C(=O)CC(NNC(=O)c3ccc(C)cc3)C2=O)c1 (stereo unspecified)	29*	15	-6	0	-2	-2
Cc1c(/C=C/C(=O)c2ccc(Cl)s2)cnn1C	13*	-4	-19	0	-1	4
COc1cccc(-n2nc(C(C)=O)c(C#N)c2-c2ccco2)c1	38*	-2	0	0	-2	-5
COc1ccc(C(=O)Nc2cccc(C(C)=O)c2)cc1S(=O)(=O)N1CCOCC1	24*	17	-2	0	-1	-12
CCC(C)n1c(=O)c(C(=O)Nc2ccccc2S(N)(=O)=O)c(O)c2ccccc21 (stereo unspecified)	0	48	4	0	.	.
N#CC1=C(N)Oc2cc(N)ccc2C1C1CCCCC1 (stereo unspecified)	14*	.	4	0	-1	-3
Cc1cccc(CN(C(=S)Nc2c(C)cccc2C)c2cccnc2)c1	18*	10	-25	0	-2	-9
CCCCOC(=O)c1ccc(NC(=O)C(=O)NCc2cccnc2)cc1	0	34	3	0	.	.
O=C(O)c1cccc(NC(CNS(=O)(=O)c2ccc(Cl)cc2)c2ccccc2)c1 (stereo unspecified)	1	-4	11	0	.	.
CCOCCN(C(=O)COC)c1cccc(OC)c1	26*	3	-22	0	-1	-2
COC(=O)c1c(-c2ccc(C)cc2)csc1NC(=O)Cc1ccc(OC)c(OC)c1	-1	55	6	0	.	.
NC(=O)Cc1nc(-c2ccc(Br)cc2)cs1	1	-12	-2	0	.	.
Cc1cc(C)nc(SCc2ccc(C(=O)N/N=C/c3ccncc3)cc2)n1	-1	-9	-23	0	.	.
CCOC(=O)C1(Cc2cccc(F)c2)CCN(Cc2ccon2)CC1	1	8	-6	0	.	.
COc1cc(Cl)c([C@@H]2C[C@H]3CN(c4ccccc4)C(=O)[C@]34CCCN24)cc1OC	2	-16	4	0	.	.
CCCc1cc(=O)oc2cc(C)cc(O)c12	-2	20	9	0	.	.
CCOC(=O)C1C(=O)N(C(=O)c2cncc(Br)c2)CC1c1ccccc1 (stereo unspecified)	20*	20	-8	0	-2	3
Cc1ccc(C(=O)NCCCNc2ccccc2[N+](=O)[O-])cc1	0	16	11	-1	.	.
CCCCCc1ccc(-c2ccc(/C=C/C(=O)O)cc2)nc1	1	31	-22	-1	.	.
CCN=c1scc(C)n1/N=C/c1ccsc1	165*	-12	-5	1	-1	9
Nc1nonc1C(=O)NCCN=Cc1ccccc1O	-1	28	-4	0	.	.
CC(C)c1csc(CN2CCN(Cc3ccc(F)c(F)c3)C(CCO)C2)n1 (stereo unspecified)	42*	27	-9	0	-2	-5
SMILES	S1P4 ag	CHOP inhibitor	S1P4 antag	Hsp70 activator	S1P4 agonist cf	S1P1 agonist
Cc1ccccc1-n1c(SCC(=O)N/N=C/C=C/c2ccccc2[N+](=O)[O-])nc2ccccc2c1=O	14*	6	-15	0	-3	-12
COc1ccc(NC(=O)c2cc(-c3ccccc3)nc3c2c(C)nn3-c2ccccc2)c(OC)c1	24*	31	-8	0	-2	1
Cc1ccc(NC(=O)COC(=O)[C@H](C)N2C(=O)C3CC=CCC3C2=O)cc1S(=O)(=O)N(C)C (stereo partly specified)	16*	-7	-17	0	-1	-5
COc1ccc(CC(=O)N(Cc2cc3cc(OC)ccc3[nH]c2=O)C(C)C)cc1	0	16	4	0	.	.
Cc1cc(OCCN2CCCCCC2)ccc1[N+](=O)[O-]	24*	-8	-19	0	-1	7
O=c1cc(CSc2nnc(Nc3ccccc3F)s2)nc2sccn12	55*	-16	0	0	-2	-1
O=C(O)c1ccccc1C(=O)Nc1ccccc1	-2	24	2	0	.	.
COc1ccc(N2CCN(C(CNC(=O)C(=O)NCC3CCCO3)c3ccco3)CC2)cc1 (stereo unspecified)	13*	6	-7	0	-2	0
Cc1ccc(NC(=O)Cn2nc(C)c(S(=O)(=O)N(C)C)c2C)cc1	0	12	-4	0	.	.

Screens: PubChem, several laboratories
